The structures appear in SMILES notation. This is part of a sample that, as a whole, favours compounds with a hit. Of some 83,000 tested, about 20% had one in any assay.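 Step 1: grow cells in 96-well plates. Step 2: add test compound at a single concentration. Step 3: incubate 48 h. Step 4: record percent growth.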 Unmarked numbers belong to inactive results. Active and inactive are the calls of the source. Rule for the calls: active = growth percent below 10; inactive = the rest.

This experiment deals with HL-60(TB) leukemia. Description: NCI-60 one-dose screen, 48 h (100 = growth as untreated, 0 = no growth, -100 = all killed). The following applies: 10 µM unless noted.
As to `N#Cc1c(-c2ccccc2)cc(-c2ccccc2)n(CCCCC(=O)O)c1=O`, the growth is 102%. For `Cc1cc(C)nc(NS(=O)(=O)c2ccc(Nc3nc4nc(SCc5ccccc5)nc(-c5ccc(O)cc5)c4c(=O)[nH]3)cc2)n1` the value was 86.3%; for `COc1cc2c3c(c4c5ccccc5[nH]c4c2c(OC)c1OC)C(=O)N(CCN1CCCCC1)C3=O`, 63%. For `O=C(/C=C/C12c3ccccc3C(c3ccccc31)C1C(=O)NC(=O)C12)c1ccc(Br)cc1` (centres undefined) the value was 2.14% (active); for `COc1ccc2c(c1)c(CC(=O)[Se]C)c(C)n2C(=O)c1ccc(Cl)cc1`, -38.9% (active). For `CC(=O)O.CN1[CH-]N(Cc2ccc(C#N)cc2)c2ccccc21.[Ag+]` the value was 102%; for `NC(=O)c1cc(I)ccc1NC(=O)/C=C/c1ccccc1`, 0.952% (active). With `Cc1[nH]n(C(N)=S)c(=O)c1N=Nc1ccc(S(=O)(=O)Nc2ccncn2)cc1`, the growth was 103%. For the compound `c1ccc(CC(NCCNC(Cc2ccccc2)c2ccccc2)c2ccccc2)cc1` (centres undefined), the growth was -0.655% (active).

As to `COC1OC(CO)C(OC)C(O)C1O` (centres undefined), the growth was 103%. For `O=C1/C(=C/c2cccc(Br)c2)COc2ccc(O)c(O)c21`, the growth was -15.3% (active). The result for `CC1(C)CN(c2cnc(C(=O)Nc3cc(F)cc4cccnc34)cn2)CCN1` reads 11.7%; that for `CSc1ccc(N(C)c2nc(C)nc3c2CCC3)cc1`, -28.3% (active).

As for `CC(=O)CC(=O)SC1=NCCS1`, the growth is 107%.

`O=[N+]([O-])c1cccc(C2CC(c3ccccc3)=Nc3ccccc3S2)c1` (centres undefined): the growth is 84.7%. In the case of `NCCCn1c2c(c3cc(-c4ccn[nH]4)ccc3c1=O)C(=O)c1ccccc1-2`, the growth is 39.6%. For `COC(=O)[C@]12CC[C@@H](C)[C@H](C)[C@@H]1C1=CC[C@@H]3[C@@]4(C)C(c5ncon5)=C[C@@](C)(CO)C4=CC[C@@]3(C)[C@]1(C)CC2`, the growth is -33.9% (active). For `COc1ccc(CN2c3ccccc3Sc3ccccc32)c(F)c1` the value was -27% (active). Regarding `O=C(Nc1ccc(-n2cc(-c3ccncc3)c(-c3ccc(O)c(Cl)c3)n2)cc1)Nc1cccc(Cl)c1Cl`, the growth was 78.8%. Regarding `CC(c1ccc(-n2cccn2)cc1)c1cnc(N2CCc3ccc(C(N)=O)cc3C2)s1` (centres undefined), the growth was 48.9%. For `O=C(Nc1nc(-c2ccc(Cl)cc2)nc2c1sc(=S)n2-c1ccccc1)C(F)(F)F` the value was 69.2%; for `CCOC(=O)/C(C#N)=C/c1cccc(C)c1`, 86.4%. For `O=C1NCC(c2cc3ccccc3[nH]c2=O)Nc2ccccc21` (centres undefined) the value was 95.7%.

As for `COc1cc2c(c(OC)c1OC)-c1ccc(NN(C(=O)c3ccccc3)C(=O)c3ccccc3)c(=O)cc1[C@@H](NC(C)=O)CC2` (tested in a mixture with another compound), the growth is -1.35% (active).
